Reference: the supplement of paper PMC11732987, “Enantioselective OTUD7B fragment discovery through chemoproteomics screening and high-throughput optimisation” (Communications Chemistry, 2025)

Tests used:
Experiment in all cases: log2 ratio of Biotin-Ahx-Ub-VS probe labelling (fragment/DMSO); higher = less target engagement (more negative = stronger competition), active = hit call of the paper (q ≤ 0.05, log2 ratio ≤ -1)
Details in all cases: compound concentration: 200 uM; treatment time: 3 h
[1] = biological target: T1, USP19 (UniProt O94966)
T1 sequence (whole entry): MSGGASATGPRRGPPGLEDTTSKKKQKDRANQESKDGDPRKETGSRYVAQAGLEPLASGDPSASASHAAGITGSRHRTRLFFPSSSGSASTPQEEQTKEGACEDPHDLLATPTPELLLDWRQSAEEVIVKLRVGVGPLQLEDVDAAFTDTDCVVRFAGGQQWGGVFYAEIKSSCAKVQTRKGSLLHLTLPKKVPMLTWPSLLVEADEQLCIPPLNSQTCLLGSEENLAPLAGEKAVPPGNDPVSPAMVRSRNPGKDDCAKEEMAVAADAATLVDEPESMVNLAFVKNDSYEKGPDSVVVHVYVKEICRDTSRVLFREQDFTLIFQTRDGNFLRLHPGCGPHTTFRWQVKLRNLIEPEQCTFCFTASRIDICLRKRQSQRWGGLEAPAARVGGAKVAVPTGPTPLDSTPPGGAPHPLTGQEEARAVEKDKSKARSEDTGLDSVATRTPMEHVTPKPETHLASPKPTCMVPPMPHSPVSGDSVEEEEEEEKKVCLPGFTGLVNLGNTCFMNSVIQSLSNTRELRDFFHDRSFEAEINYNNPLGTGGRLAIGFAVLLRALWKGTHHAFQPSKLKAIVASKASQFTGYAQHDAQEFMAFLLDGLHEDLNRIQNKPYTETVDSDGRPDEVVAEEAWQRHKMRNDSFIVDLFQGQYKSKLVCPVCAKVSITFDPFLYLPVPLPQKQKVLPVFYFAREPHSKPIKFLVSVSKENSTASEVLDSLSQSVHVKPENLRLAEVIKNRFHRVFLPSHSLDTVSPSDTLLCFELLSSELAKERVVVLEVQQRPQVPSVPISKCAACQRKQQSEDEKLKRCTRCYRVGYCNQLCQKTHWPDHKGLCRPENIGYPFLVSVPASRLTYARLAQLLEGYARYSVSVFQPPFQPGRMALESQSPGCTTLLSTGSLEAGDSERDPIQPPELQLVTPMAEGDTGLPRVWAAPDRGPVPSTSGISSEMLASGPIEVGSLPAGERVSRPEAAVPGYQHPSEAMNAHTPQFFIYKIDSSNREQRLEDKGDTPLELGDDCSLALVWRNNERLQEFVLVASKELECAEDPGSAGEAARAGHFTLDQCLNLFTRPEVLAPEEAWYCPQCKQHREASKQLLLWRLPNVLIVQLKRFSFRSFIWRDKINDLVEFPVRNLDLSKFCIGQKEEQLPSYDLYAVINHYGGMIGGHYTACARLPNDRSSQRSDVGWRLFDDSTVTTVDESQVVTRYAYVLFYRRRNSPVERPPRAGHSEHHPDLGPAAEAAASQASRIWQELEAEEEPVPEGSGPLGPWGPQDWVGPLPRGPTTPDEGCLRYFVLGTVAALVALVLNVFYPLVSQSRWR
How it was run: (§1)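 Labelled DUBs from HEK293T lysate were NeutrAvidin-enriched, digested with LysC and trypsin, and run by diaPASEF LC-MS/MS. Before that, each 495 µg sample in Tris/CHAPS/IGEPAL buffer with protease inhibitors was treated in triplicate with fragment at 200 µM or vehicle for 3 h, then with Biotin-Ahx-Ub-VS at 0.5 µM final for 1 h. Values are average log2 ratios of fragment over vehicle by unpaired t-test, based on global-median-normalised Spectronaut label-free quantities from proteins with ≥2 unique peptides.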

[2] = biological target: T2, USP22 (UniProt Q9UPT9)
T2 sequence (whole entry): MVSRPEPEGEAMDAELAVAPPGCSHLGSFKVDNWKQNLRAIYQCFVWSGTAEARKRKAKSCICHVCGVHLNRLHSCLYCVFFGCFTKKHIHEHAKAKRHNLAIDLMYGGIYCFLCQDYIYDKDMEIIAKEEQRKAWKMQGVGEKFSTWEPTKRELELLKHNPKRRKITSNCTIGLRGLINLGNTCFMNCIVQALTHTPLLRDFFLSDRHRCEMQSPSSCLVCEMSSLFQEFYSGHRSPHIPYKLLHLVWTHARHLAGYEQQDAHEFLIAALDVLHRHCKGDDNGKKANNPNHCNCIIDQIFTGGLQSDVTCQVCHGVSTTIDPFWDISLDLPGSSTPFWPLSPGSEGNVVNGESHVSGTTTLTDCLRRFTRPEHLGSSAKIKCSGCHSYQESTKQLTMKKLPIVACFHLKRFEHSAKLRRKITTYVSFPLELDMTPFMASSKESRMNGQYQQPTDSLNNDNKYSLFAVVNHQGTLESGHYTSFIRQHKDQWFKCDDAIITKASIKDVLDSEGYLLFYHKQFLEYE
How it was run: as §1

[3] = biological target: USP24 (UniProt Q9UPU5)
How it was run: as §1

[4] = biological target: T3, USP25 (UniProt Q9UHP3)
T3 sequence (whole entry): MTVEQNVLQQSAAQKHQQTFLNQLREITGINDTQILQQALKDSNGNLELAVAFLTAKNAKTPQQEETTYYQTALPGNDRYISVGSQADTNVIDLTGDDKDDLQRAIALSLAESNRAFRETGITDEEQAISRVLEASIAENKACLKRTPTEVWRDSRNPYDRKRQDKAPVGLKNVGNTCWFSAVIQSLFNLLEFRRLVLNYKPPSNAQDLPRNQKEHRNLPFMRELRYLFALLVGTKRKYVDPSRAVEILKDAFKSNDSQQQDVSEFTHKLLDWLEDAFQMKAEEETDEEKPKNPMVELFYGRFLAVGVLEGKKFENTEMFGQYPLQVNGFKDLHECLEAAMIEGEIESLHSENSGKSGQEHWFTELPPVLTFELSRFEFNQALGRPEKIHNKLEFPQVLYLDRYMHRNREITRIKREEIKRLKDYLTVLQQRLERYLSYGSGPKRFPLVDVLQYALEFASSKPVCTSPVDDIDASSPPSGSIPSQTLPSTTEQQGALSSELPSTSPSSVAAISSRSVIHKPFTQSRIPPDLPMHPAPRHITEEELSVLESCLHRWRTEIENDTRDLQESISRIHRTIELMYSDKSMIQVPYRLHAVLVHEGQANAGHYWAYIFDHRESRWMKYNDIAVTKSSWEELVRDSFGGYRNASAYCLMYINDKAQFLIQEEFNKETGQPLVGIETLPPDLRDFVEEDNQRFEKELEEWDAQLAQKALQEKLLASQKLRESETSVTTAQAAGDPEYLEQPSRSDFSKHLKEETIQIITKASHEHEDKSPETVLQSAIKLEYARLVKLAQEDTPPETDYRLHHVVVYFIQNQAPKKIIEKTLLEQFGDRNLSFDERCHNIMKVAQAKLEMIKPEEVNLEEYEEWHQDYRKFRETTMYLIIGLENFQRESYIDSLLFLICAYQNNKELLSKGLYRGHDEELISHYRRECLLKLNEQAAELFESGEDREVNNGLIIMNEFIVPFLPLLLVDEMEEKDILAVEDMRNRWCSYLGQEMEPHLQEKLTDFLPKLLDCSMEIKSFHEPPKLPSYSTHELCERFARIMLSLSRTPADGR
How it was run: as §1

[5] = biological target: T4, USP28 (UniProt Q96RU2)
T4 sequence (whole entry): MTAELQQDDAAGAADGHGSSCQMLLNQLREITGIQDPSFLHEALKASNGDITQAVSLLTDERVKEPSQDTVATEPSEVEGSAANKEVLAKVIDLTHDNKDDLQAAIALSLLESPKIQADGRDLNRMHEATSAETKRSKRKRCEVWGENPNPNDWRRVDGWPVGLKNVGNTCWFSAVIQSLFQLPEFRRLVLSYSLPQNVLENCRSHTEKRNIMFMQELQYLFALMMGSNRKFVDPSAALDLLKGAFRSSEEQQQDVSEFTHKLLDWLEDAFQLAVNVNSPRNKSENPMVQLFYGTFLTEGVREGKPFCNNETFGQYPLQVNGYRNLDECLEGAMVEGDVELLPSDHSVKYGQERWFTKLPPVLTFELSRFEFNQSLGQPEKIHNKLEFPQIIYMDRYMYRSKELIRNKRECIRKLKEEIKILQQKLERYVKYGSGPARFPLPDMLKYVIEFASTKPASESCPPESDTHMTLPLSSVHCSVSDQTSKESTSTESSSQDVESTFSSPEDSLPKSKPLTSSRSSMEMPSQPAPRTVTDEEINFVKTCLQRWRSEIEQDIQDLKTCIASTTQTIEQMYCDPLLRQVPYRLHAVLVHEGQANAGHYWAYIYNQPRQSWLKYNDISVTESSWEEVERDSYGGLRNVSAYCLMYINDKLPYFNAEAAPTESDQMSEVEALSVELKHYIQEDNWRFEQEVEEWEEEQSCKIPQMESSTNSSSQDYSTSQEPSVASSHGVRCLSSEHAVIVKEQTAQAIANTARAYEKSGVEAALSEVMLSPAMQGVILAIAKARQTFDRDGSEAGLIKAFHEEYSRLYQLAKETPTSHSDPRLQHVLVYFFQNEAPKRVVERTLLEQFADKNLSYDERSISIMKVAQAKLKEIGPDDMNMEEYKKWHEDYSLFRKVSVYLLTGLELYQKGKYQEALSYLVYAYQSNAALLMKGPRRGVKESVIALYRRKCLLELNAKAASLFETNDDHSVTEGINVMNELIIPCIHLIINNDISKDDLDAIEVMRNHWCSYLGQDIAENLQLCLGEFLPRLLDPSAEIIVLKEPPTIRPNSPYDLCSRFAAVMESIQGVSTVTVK
How it was run: as §1

Measured: log2 ratio of Biotin-Ahx-Ub-VS probe labelling

USP24, sequence (Q9UPU5 whole entry): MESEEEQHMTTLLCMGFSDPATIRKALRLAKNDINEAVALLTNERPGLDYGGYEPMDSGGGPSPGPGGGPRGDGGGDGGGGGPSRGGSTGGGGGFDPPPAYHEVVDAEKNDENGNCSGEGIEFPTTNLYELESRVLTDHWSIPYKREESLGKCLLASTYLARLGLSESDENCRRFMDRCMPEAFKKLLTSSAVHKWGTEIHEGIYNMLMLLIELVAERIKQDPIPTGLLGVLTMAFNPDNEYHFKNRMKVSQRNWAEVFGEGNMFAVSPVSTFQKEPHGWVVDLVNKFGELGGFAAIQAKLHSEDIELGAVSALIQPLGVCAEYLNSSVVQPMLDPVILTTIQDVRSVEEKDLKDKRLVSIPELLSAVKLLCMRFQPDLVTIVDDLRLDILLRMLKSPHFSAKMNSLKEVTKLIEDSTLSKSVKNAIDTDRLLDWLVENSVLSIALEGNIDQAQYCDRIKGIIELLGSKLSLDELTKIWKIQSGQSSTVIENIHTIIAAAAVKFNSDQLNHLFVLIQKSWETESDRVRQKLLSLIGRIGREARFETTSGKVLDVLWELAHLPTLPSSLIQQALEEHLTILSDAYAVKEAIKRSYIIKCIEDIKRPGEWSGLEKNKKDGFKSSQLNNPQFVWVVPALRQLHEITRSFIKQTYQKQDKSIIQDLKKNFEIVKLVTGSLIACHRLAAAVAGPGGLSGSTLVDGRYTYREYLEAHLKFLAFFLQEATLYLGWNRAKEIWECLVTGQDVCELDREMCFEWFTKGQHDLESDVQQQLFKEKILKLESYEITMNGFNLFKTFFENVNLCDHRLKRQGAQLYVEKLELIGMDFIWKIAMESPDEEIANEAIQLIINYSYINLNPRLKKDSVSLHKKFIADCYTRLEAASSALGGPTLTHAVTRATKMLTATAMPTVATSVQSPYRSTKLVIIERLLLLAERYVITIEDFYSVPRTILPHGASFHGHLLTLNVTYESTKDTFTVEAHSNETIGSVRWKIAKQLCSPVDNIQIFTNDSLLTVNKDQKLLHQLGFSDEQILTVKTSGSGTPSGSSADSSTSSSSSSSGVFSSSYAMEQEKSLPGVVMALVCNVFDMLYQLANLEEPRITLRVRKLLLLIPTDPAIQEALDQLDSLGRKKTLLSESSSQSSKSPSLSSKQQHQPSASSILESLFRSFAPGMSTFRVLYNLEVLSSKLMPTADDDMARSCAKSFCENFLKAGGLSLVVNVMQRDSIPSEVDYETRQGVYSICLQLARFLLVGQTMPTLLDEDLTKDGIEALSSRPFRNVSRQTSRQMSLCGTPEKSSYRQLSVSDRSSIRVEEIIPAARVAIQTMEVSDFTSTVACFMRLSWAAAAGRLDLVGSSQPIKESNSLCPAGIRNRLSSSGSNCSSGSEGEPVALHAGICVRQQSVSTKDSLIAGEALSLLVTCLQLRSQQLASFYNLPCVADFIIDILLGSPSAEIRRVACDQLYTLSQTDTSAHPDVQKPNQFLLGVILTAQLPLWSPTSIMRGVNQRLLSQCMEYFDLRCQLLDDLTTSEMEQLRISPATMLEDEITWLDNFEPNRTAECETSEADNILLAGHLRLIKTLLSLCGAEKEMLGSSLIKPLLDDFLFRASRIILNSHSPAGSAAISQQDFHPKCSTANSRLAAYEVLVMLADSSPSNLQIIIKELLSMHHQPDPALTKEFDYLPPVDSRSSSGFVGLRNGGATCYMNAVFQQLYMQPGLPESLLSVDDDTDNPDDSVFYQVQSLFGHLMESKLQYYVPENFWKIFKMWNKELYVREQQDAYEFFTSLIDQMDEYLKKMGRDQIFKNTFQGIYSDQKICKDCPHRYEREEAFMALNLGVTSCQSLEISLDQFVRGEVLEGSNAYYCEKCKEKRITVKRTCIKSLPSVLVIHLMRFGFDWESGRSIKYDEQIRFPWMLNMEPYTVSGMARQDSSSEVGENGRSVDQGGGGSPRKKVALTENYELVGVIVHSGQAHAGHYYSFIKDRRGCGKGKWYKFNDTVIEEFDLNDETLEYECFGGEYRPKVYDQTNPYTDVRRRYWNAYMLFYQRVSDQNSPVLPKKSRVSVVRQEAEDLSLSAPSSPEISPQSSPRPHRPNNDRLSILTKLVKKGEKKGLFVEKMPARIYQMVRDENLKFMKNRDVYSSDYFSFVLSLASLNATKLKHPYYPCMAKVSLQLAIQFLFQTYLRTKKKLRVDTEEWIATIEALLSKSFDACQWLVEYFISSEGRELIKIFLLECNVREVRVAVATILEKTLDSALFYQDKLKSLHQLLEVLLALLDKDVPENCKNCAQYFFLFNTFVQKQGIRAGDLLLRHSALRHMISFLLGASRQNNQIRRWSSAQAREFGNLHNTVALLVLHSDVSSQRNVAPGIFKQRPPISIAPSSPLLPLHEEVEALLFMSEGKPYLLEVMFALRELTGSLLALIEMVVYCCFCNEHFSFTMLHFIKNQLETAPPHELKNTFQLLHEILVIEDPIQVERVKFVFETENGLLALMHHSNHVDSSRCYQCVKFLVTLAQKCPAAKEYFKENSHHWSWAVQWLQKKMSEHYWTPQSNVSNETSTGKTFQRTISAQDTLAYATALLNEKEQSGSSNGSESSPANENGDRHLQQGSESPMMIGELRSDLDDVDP

O=C(CCl)Nc1ccccc1C(F)(F)F
inactive: [1] -0.154 | [2] -0.117 | [3] -0.445 | [4] -0.713 | [5] -0.598
